Test results taken from PubChem BioAssay (NCI).
About 83,000 compounds went through this panel and 20% of them were active in at least one assay; those are over-represented in the sample as a whole.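 For each line, cells grew in 96-well plates with the test compound present at a single concentration for 48 hours.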 A number with no mark means an inactive call. Activity calls are given as the source filed them. Rule for the calls: active = growth percent below 10; inactive = the rest.

Legend:
Assay in all cases: NCI-60 one-dose screen, 48 h (100 = growth as untreated, 0 = no growth, -100 = all killed)
Settings in all cases: 10 µM unless noted
HCT-15 colon = test system: HCT-15 colon
HT29 colon = test system: HT29 colon
SNB-75 CNS = test system: SNB-75 CNS
SNB-19 CNS = test system: SNB-19 CNS
U251 CNS = test system: U251 CNS
PC-3 prostate = test system: PC-3 prostate
SK-MEL-5 melanoma = test system: SK-MEL-5 melanoma
UACC-62 melanoma = test system: UACC-62 melanoma
LOX IMVI melanoma = test system: LOX IMVI melanoma
SK-MEL-28 melanoma = test system: SK-MEL-28 melanoma
EKVX NSCLC = test system: EKVX NSCLC
SN12C renal = test system: SN12C renal
UO-31 renal = test system: UO-31 renal
TK-10 renal = test system: TK-10 renal
ACHN renal = test system: ACHN renal
CAKI-1 renal = test system: CAKI-1 renal
A498 renal = test system: A498 renal
CCRF-CEM leukemia = test system: CCRF-CEM leukemia
MOLT-4 leukemia = test system: MOLT-4 leukemia

Compound	growth (HCT-15 colon)	growth (HT29 colon)	growth (SNB-75 CNS)	growth (SNB-19 CNS)	growth (U251 CNS)	growth (PC-3 prostate)	growth (SK-MEL-5 melanoma)	growth (UACC-62 melanoma)	growth (LOX IMVI melanoma)	growth (SK-MEL-28 melanoma)	growth (EKVX NSCLC)	growth (SN12C renal)	growth (UO-31 renal)	growth (TK-10 renal)	growth (ACHN renal)	growth (CAKI-1 renal)	growth (A498 renal)	growth (CCRF-CEM leukemia)	growth (MOLT-4 leukemia)
NC1=Nc2cc(OCCCN3Cc4ccccc4C3)c(OCC3CC3)cc2C12CCCC2	25.1%	5.45% (active)	60.3%	82.4%	49.5%	45.4%	-11% (active)	45.7%	8.85% (active)	-44% (active)	72.6%	77.6%	42.1%	78.4%	83.1%	49.9%	68.4%	37%	44.2%
CCOc1cc2ncc(C#N)c(Nc3ccc(F)c(Cl)c3)c2cc1NC(=O)/C=C/CN(C)C	-31.1% (active)	-35.3% (active)	-98.5% (active)	-26.6% (active)	-70.9% (active)	-1.37% (active)	-94.5% (active)	-46.7% (active)	-72.3% (active)	-75.4% (active)	-22% (active)	-51.7% (active)	-92.2% (active)	-75.9% (active)	-94.3% (active)	-59.6% (active)	-3.54% (active)	0.208% (active)	-26% (active)
CC(C)(C)c1cnc(CSc2cnc(NC(=O)C3CCNCC3)s2)o1	22.8%	-9.89% (active)	-39.5% (active)	12.4%	2.2% (active)	0.914% (active)	-47.2% (active)	-49.7% (active)	6.56% (active)	-12.8% (active)	22.7%	11.8%	-4.7% (active)	5.16% (active)	9.41% (active)	16.5%	-31.7% (active)	7.55% (active)	0.905% (active)
Fc1ccc(NCc2cn(-c3ccccc3)nc2-c2ccc(OCc3ccccc3)cc2)cc1Cl	92.2%	71.3%	77.7%	95.1%	97.1%	79.9%	101%	90.7%	96.7%	98.9%	85.7%	91.6%	75%	93.7%	91%	82.9%	119%	92%	85.8%
CC(=O)C1CC(C)CCC1C(C)C (configuration not stated)	104%	101%	81.1%	91.1%	107%	55.4%	98.9%	85.3%	86.6%	123%	106%	83.8%	67.4%	83.2%	87.8%	122%	92.4%	70.5%	83.1%
Nc1nc(Nc2ccccc2)c(C=Nc2ccccc2)c(=O)[nH]1	96.9%	101%	80.3%	89.1%	89.1%	87.5%	98.4%	84.3%	87.1%	109%	89.1%	91%	61%	116%	83.4%	68%	86.3%	92.1%	81.2%
CC(=O)OC(C(=O)c1ccccc1)c1ccccc1 (configuration not stated)	105%	80.4%	84.6%	103%	106%	89%	102%	100%	107%	107%	109%	94.6%	75.6%	94.6%	101%	91.7%	95.9%	104%	102%
CCc1cnn2c(NCc3ccc[n+]([O-])c3)cc(N3CCCC[C@H]3CCO)nc12	0.896% (active)	-29.3% (active)	-74.4% (active)	6.92% (active)	-8.91% (active)	-20.5% (active)	-40.2% (active)	-70.7% (active)	5% (active)	-34.3% (active)	-11.2% (active)	4.31% (active)	-7.4% (active)	-16% (active)	2.95% (active)	6.71% (active)	-60.4% (active)	-0.938% (active)	-9.3% (active)
